# AHR act: AHR activators, primary screen, cell-based, luminescence, luciferase reporter, human; Aryl hydrocarbon receptor (Homo sapiens), P35869; AID 2796, 2010; AHR-responsive luciferase reporter cells; activation, % at 5 µM; 2.5% of 320,000 active; in the data active = activation above about 47%;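 note: 0% = vehicle wells and 100% = reference agonist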
# Target sequence (P35869 whole entry, looked up): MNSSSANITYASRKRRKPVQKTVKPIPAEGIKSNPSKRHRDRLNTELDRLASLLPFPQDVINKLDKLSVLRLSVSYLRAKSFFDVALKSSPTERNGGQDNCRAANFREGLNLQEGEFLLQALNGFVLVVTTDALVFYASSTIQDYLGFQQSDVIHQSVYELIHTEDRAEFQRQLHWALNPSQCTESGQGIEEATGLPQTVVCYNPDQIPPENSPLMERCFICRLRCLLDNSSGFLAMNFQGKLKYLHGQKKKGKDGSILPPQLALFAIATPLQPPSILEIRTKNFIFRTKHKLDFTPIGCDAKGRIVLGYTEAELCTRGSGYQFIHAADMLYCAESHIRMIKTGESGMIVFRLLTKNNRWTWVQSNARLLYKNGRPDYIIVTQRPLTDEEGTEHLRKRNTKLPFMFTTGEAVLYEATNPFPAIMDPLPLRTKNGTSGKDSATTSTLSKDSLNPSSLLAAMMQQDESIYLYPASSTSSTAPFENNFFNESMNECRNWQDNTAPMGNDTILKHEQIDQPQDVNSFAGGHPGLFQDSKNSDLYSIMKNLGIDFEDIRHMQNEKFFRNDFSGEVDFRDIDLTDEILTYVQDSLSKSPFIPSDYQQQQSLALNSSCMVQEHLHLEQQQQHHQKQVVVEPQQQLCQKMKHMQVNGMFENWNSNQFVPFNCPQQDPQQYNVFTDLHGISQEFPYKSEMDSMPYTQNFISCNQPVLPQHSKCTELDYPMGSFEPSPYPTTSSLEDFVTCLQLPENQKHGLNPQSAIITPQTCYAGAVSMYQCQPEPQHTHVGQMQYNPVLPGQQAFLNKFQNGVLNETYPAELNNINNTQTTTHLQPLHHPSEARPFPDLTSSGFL
# Wnt act: Wnt/beta-catenin pathway activators, primary screen, cell-based, plate reader, single point. Wnt/beta-catenin reporter cell assay, activator. activation, % at 9.35 µM. 1.2% of 300,000 active; in the data active = activation above about 30%, passing the limit was not always enough; inconclusive = no clear call, values can overlap the other calls;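 note: 0% = neutral control wells and 100% = positive control wells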
# MITF act: activators of MITF-driven TRPM1 promoter reporter, primary screen, cell-based, SK-MEL-5, luciferase, single point; 0.75% of 300,000 active; AID 588334, 2011; activation, % at 12.5 µM; SK-MEL-5 TRPM1-promoter luciferase, 24 h; % of positive control, neutral wells = 0;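 active = mean activation of at least 80% with every replicate also reaching 80%; inconclusive = mean reaches 80% but some replicate falls short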;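 note: 0% = neutral control wells and 100% = parthenolide positive control wells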
# FXN GAA850 act: FXN promoter activators, primary screen, cell-based, luciferase luminescence, HEK293 lucGAA850; HEK293 lucGAA850 FXN promoter luciferase reporter, 24 h; percent of 10 µM SAHA response; activation, % at 6 µM; 0.56% of 360,000 active; AID 540364, 2011;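 active = activation above the average of all compounds screened plus 3 SD, cutoff fixed separately per campaign, cut at about 7.5% in these data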;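 note: 0% = DMSO wells and 100% = 10 µM SAHA wells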
# esBAF inh: Bmi1 luciferase reporter increase in mESCs, primary screen, esBAF inhibitor project, mouse ES cells, Bmi1 luciferase knock-in, single point; 24 h; 100% = twice the neutral-well signal; reporter increase, % at 12.5 µM; 2% of 350,000 active; in the data active = activation above about 40%; inconclusive = no clear call, values can overlap the other calls;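 note: 0% = median of the plate's neutral control wells and 100% = double that signal; a rise in the Bmi1 reporter signal indicates esBAF inhibition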
# AHR act confirm: AHR activators, confirmation, cell-based, luminescence, luciferase reporter, human; AID 2845, 2010; shares compounds with AHR act; human cells, AHR-responsive luciferase reporter; 87% of 2,300 active; activation, % at 9 µM; in the data active = activation above about 49%;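 note: HepG2 hepatoma cells carrying a DRE-driven firefly luciferase reporter; 0% = vehicle wells and 100% = reference agonist wells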
# PXR counter: human PXR activators, counter-screen for AHR activator project, cell-based, luciferase luminescence. shares compounds with AHR act. 88% of 2,300 active. cell-based PXR reporter. activation, % at 11.6 µM; in the data active = activation above about 11%;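 note: human hepatoma DPX-2 cells expressing full-length human PXR; 0% = DMSO and 100% = reference agonist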
# Active calls of the source: *; ? = inconclusive; . = not tested or not shown. Most compounds without a hit are left out; they make up all but 4.2% or so of the library.
SMILES,AHR act,Wnt act,MITF act,FXN GAA850 act,esBAF inh,AHR act confirm,PXR counter
COc1ccccc1NC(=O)c1ccc(C(=O)Nc2ccccc2OC)nc1,84*,0,1,0,7,103*,.
CCOc1ccc(NC(=O)c2cnc3scc(C)n3c2=O)cc1,90*,2,.,1,30,129*,22*
C[C@H]1CN([C@@H](C)CO)C(=O)c2cc(NC(=O)CCCN(C)C)ccc2O[C@@H]1CN(C)Cc1ccc(Oc2ccccc2)cc1,.,.,.,.,1,.,.
COCC#Cc1cnc2c(c1)C(=O)N([C@H](C)CO)C[C@@H](C)[C@@H](CN(C)S(C)(=O)=O)O2,.,.,.,.,2,.,.
Cc1nn(-c2ccccc2)c2sc(C(=O)NC3CC3)cc12,84*,.,.,6,47*,80*,39*
CCCc1nc2c3ccccc3ccn2c1Cc1cccc(Cl)c1,.,1,.,.,39,.,.
Cc1cc(NC(=O)NC(=O)c2cccc(OC(F)(F)C(F)F)c2)n[nH]1,157*,22,38,3,38,104*,17*
NC(=O)c1oc2ccccc2c1NC(=O)c1ccc(F)cc1,106*,1,.,1,5,77*,.
COc1ccc(S(=O)(=O)N(C)C[C@H]2Oc3ccc(NC(=O)C4CCCCC4)cc3C(=O)N([C@@H](C)CO)C[C@@H]2C)cc1,.,.,.,.,2,.,.
CC(=O)N1[C@@H]2c3ccc(C4=CCCCC4)c(=O)n3C[C@H]1[C@H](CO)[C@H]2C(=O)N[C@@H](C)c1ccccc1,.,.,.,.,2,.,.
NCC[C@@H]1CC[C@@H](NC(=O)C2CCC2)[C@H](CO)O1,.,.,.,.,-4,.,.
COc1ccc(-c2cc(=O)c3ccccc3[nH]2)cc1,38,7,10,2,10,.,.
CN(C)C(=O)C[C@H]1C[C@@H]2c3cc(NC(=O)Nc4ccc(F)cc4)ccc3O[C@@H]2[C@@H](CO)O1,.,.,.,.,-2,.,.
Cc1cc(NC(=O)c2ccccc2Cl)no1,0,15,60,2,29,.,.
Cc1cc(C)c(-c2cc(NC(=O)COC(=O)c3ccc(NC(=O)CC#N)cc3)n(-c3ccccc3)n2)cc1C,26,-2,-1,-1,1,.,.
N#Cc1c(-c2cccs2)cc(-c2cccnc2)nc1N,102*,9,.,0,2,130*,28*
COc1cccc(NC(=S)Nc2cccc3ccccc23)c1,88*,12,15,5,55*,26,105*
C[C@@H]1CN([C@@H](C)CO)C(=O)c2cc(NC(=O)Nc3ccccc3)ccc2O[C@H]1CN(C)S(=O)(=O)c1cn(C)cn1,.,.,.,.,-5,.,.
Cc1ccc2c(c1)N=C(c1ccc(F)cc1)CO2,35,.,46,6,.,.,.
Cc1ccc(OCC(=O)NCc2cccs2)c([N+](=O)[O-])n1,105*,-4,17,4,.,6,12*
C[C@@H]1CN([C@@H](C)CO)C(=O)c2cc(NC(=O)Nc3ccccc3)ccc2O[C@@H]1CN(C)C(=O)NC1CCCCC1,.,.,.,.,-4,.,.
COC(=O)c1ccccc1NC(=O)NCCc1ccccc1OC,88*,19,26,4,.,110*,32*
O=C(N/N=C/c1c[nH]c2ccccc12)c1cc(-c2cccc3ccccc23)n[nH]1,92*,.,-15,-2,.,18,5
CN(C)CCCNc1nc(N)c([N+](=O)[O-])c(NCCO)n1,-2,-1,20,-1,-7,.,.
COc1cc(CNc2ncnc3c2[nH]c2ccc(C)cc23)cc(OC)c1,27,1,.,0,-2,.,.
Cc1ccsc1C1CC(=O)Nc2ccccc2S1 (stereo unspecified),88*,-1,-21,0,-10,112*,39*
CNC(=O)c1ccsc1NC(=O)CCS(=O)(=O)c1ccccc1,1,-1,1,0,.,.,.
